Experimental data taken from PubChem BioAssay (NCI).
This is part of a sample that, as a whole, favours compounds with a hit. Of some 83,000 tested, about 20% had one in any assay.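 Note: values are percent growth. 100 is the growth of untreated cells, values between 100 and 0 indicate rising inhibition; between -100 and 0 indicates cell death.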 The source made the active and inactive calls. The calls were made as follows: active = growth percent below 10; inactive = the rest.

Each compound was assayed on HL-60(TB) leukemia (assay: NCI-60 one-dose screen, 48 h (100 = growth as untreated, 0 = no growth, -100 = all killed)). Details: 10 µM unless noted.

Row | SMILES | growth
1 | COc1cc(/C=C2\CCCC3C2=Nc2ccccc2NC3c2cc(OC)c(OC)c(OC)c2)cc(OC)c1OC (stereo not given) | 1.55% (active)
2 | NC(=NCCCOc1ccc(Cl)cc1)Nc1ccc(Cl)cc1 | 95.3% (inactive)
3 | CCCNC(=O)Oc1ccc(/C(=C(/C)Cc2ccc(OC)cc2)c2ccc(OCCN3CCCC3)cc2)cc1 | 51.9% (inactive)
4 | Cc1ccc(/C=C/C(=O)c2ccc(-n3cc(CN4CCN(c5cc6c(cc5F)c(=O)c(C(=O)O)cn6C5CC5)CC4)nn3)cc2)cc1 | 98.8% (inactive)
5 | O=[N+]([O-])c1ccc(O)c(S(=O)(=O)O)c1 | 101% (inactive)
6 | O=C(CCCN1CCC(O)(c2ccc(Br)cc2)CC1)c1ccc(F)cc1 | 72.5% (inactive)
7 | Cn1c2c(cc(S(=O)(=O)c3ccccc3)c1=O)CCc1c-2cnn1-c1ccc(Cl)cc1 | 73.1% (inactive)
8 | O=C(Nc1cccc(-n2cc(-c3ccncc3)c(-c3cc(O)cc(Cl)c3)n2)c1)c1ccc(N2CCOCC2)c(C(F)(F)F)c1 | -46.4% (active)
9 | CC(=O)OC1CC2C(C)(C)CCC[C@]2(C)C2=C1C(O)=C(C(C)C)C(=O)C2=O (stereo not given in full) | 3.12% (active)
10 | Nc1c(C(=O)Nc2cccc(Cl)c2)sc2ncc(Br)cc12 | 108% (inactive)
11 | O=[N+]([O-])c1ccc(-c2ncc(-c3ccc(O)cc3O)[nH]2)cc1 | 145% (inactive)
12 | COc1ccc(-c2cc(-c3ccc(N(C)C)cc3)nc(NC(=O)c3ccncc3)n2)cc1 | 113% (inactive)
13 | CC1CCC2(C(=O)O)CCC3(C)C(=CCC4C5(C)CC(O)C(O)C(C)(CO)C5C(O)CC43C)C2C1C (stereo not given) | 118% (inactive)
14 | Cc1nn(C)c2ncnc(N/N=C/c3cccc(O)c3O)c12 | -1.19% (active)
15 | COc1ccc(N/N=C/c2cn(-c3ccc(C(=O)O)cc3)nc2-c2cc3ccccc3oc2=O)cc1 | 8.19% (active)
16 | O=C(Nc1ccccc1)Nc1ncnc2c1ncn2-c1ccc(Cl)cc1 | 95.3% (inactive)
17 | O=C1Cc2cc(CCN3CCN(c4nsc5ccccc45)CC3)c(Cl)cc2N1 | 108% (inactive)
18 | CCc1c(C(=O)NCc2c(O)ccc3cccc(O)c23)[nH]c(C)c1C(C)=O | 41.5% (inactive)
19 | CC(C)(C)CC(C)(C)NCc1cc(C(C)(C)C)cc(CNC(C)(C)CC(C)(C)C)c1O | -33.8% (active)
20 | COc1ccc(C/C(C)=C(\c2ccc(Cl)cc2)c2ccc(OCCN3CCCCC3)cc2)cc1 | 91.8% (inactive)

Row | SMILES | growth
21 | CCOc1cc(/C=N\NC(=O)N/N=C/c2ccc(O)c(OCC)c2)ccc1O | -22.2% (active)
22 | O=c1ccc(-c2nc(N3CCOCC3)c3ccccc3n2)c[nH]1 | 95.8% (inactive)
23 | Cc1c(Cl)cccc1NC(=O)c1sc2nc3c(cc2c1N)COCC3 | 2.35% (active)
24 | COc1ccc(-c2nc(-c3ccccc3)c(-c3ccccc3)n2C2CC2)cc1OC1CCCCC1 | 30% (inactive)
25 | CC/C(=N/NC(N)=O)c1ccccc1 | 101% (inactive)
26 | Cn1cc(-c2nonc2-c2cn(C)c3ccc(Br)cc23)c2ccccc21 | -18.9% (active)
27 | Fc1cccc(-c2nc(-c3c[nH]c4ncccc34)cs2)c1 | 97.2% [100 µM] (inactive)
28 | CC(=O)OCC1OC(OC2C(COC(C)=O)OC(OCCC[S-])C(OC(C)=O)C2OC(C)=O)C(OC(C)=O)C(OC(C)=O)C1OC(C)=O.[Au+].c1ccc(CN2[CH-]N(Cc3ccccc3)C(c3ccccc3)=C2c2ccccc2)cc1 (stereo not given) | 13.6% (inactive)
29 | COc1ccc(S(=O)(=O)N2CCN(C)CC2)cc1NC(=O)c1[nH]c(C)c2c1CCCCC2=O | 8.16% (active)
30 | Cc1ccc(Nc2ccc(Nc3ccc(C)cc3)c3c2C(=O)c2cccc(O)c2C3=O)cc1 | 94.3% (inactive)
31 | Cc1cc2nc(C(Cl)Cl)nc(-c3ccc(Cl)cc3)n2n1 | -8.18% (active)
32 | COc1ccc(-c2c(-c3cc4c(c(OC)c3OC)OCO4)noc2N)cc1 | 16.8% (inactive)
33 | COc1ccc(NC(=O)c2ccc(/C=C/C(=O)c3ncc[nH]3)cc2)cc1 | 33.6% (inactive)
34 | O=C1C2C(c3cccs3)C=C(c3ccc(Cl)cc3)N2C(=S)N1c1ccccc1 (stereo not given) | 99.8% (inactive)
35 | COc1cc(C2CC(=O)Nc3c2cc(Br)c2ccccc32)cc(Br)c1OC (stereo not given) | -2.09% (active)
36 | CS(=O)(=O)Nc1cc(-c2ccc3ncnc(Nc4ccc(F)c(Cl)c4)c3c2)cnc1Cl | 1.75% (active)
37 | CCOc1ccc(N=C(C)Nc2ccc(OCC)cc2)cc1 | 76.4% (inactive)
38 | OC1CCCc2ccccc21 (stereo not given) | 98.4% (inactive)
39 | N#Cc1c2ncccc2c2nnc3cc(Cl)c(Cl)cc3n12 | 80.4% (inactive)
40 | CC1(C)N=C(N)N=C(N)N1c1cccc(C#N)c1 | 35.7% (inactive)
